Assay [1] in a line: A549 cell viability effects, profiling panel, calcein-AM fluorescence, 48 h, basal (AID 1162). The settings on record: higher = more signal.
The nature of assay [2]: adipocyte viability effects, profiling panel, cell-based, 3T3-L1 adipocytes, calcein-AM fluorescence, 48 h, basal (AID 1163). The settings on record: 3T3-L1 adipocytes viability, higher = more signal.
The nature of assay [3]: HepG2 cell viability effects, profiling panel, calcein-AM fluorescence, 48 h, basal (AID 1164). To be noted: higher = more signal.
A short description of assay [4]: MM1S cell viability effects, profiling panel, calcein-AM fluorescence, 48 h, basal (AID 1165).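 Further: viability of MM1S multiple myeloma cells under basal unstimulated conditions.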 The settings on record: higher = more signal.
The nature of assay [5]: basal RPMI8226 viability, no added stimulus, profiling panel, cell-based, calcein-AM fluorescence, 48 h, PK04 Diversity Set (AID 1166).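 Further: cells grown under basal conditions without added stimulus.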 The settings on record: RPMI8226 myeloma viability, higher = more signal.
Assay [6] can be described thus: basal HepG2 mitochondrial membrane potential changes, profiling panel, cell-based, JC-1 fluorescence, 24 h, 100 nL compound (AID 1167). The settings on record: higher = more signal.
A short description of assay [7]: basal 3T3-L1 adipocyte mitochondrial potential changes, profiling panel, cell-based, JC-1 fluorescence, 3T3-L1 adipocytes, 24 h, 100 nL compound (AID 1168). To be noted: JC-1 mitochondrial fluorescence, higher = more signal, called active from +8 up or from −8 down.
A short description of assay [8]: basal RPMI8226 mitochondrial membrane potential changes, profiling panel, cell-based, JC-1 fluorescence, 24 h, 100 nL compound (AID 1169). To be noted: RPMI8226 myeloma, JC-1 mitochondrial potential fluorescence, higher = more signal.
The nature of assay [9]: basal MM1S mitochondrial membrane potential changes, profiling panel, cell-based, JC-1 fluorescence, 24 h, 100 nL compound (AID 1170). The settings on record: higher = more signal.
The nature of assay [10]: A549 lung cancer cell viability effects, profiling panel, resazurin fluorescence, 24 h, PK04 Diversity Set (AID 1171). The settings on record: higher = more signal, called active from +8 up or from −8 down. Background: Resazurin is reduced to fluorescent resorufin, in cell work by metabolically active cells.

The values that follow come from PubChem BioAssay.

Activity calls are given as the source filed them.
Further: test concentration not given here.

With `CC(C)CCC[C@@H](C)[C@H]1CC[C@@]2(C)C3=C(CC[C@]12C)[C@@]1(C)CC[C@H](OC(=O)C(C)(C)C)C(C)(C)C1CC3` (stereo not given in full), the z-score was 2.49 in [1]; 1.66 in assay [2]; 1.12 in assay [3]; 0.933 in [4]; -0.129 in [5]; 1.15 in assay [6]. The z-score was 0.39 (inactive) in assay [7], 0.363 in [8], -1.44 in assay [9] and 0.221 (inactive) in assay [10].

Consider `C=C(/C(=C/C[C@@H](OC(=O)c1ccncc1)c1ccccc1OCCO)c1cnc2ccccc2c1)C(C)C`, for which the z-score is -0.36 in assay [1]; -0.368 in assay [2]; -3.15 in [3]; -3.1 in [4]; -2.45 in [5]; 0.76 in [6]. Moreover, the z-score in assay [7] was -0.19 (inactive); in [8], 0.14; in assay [9] it was 1.08; in [10], -1.15 (inactive).

As for `COC(=O)[C@@]1(Cc2ccc(F)cc2)[C@@H]2[C@@H](CC(=O)[C@H]2CC(=O)C(=O)N2CCCC2)CN1C(=O)c1ccccc1`, the z-score in assay [1] is -0.974; in [2], -0.0508; in assay [3], -0.191; in [4], -2; in assay [5], -1.73; in assay [6], 0.129. Further, the z-score is -1.52 (inactive) in [7], -0.96 in assay [8], -1.25 in [9] and -0.919 (inactive) in assay [10].

Turning to `COC(=O)[C@@]1(Cc2ccc(F)cc2)[C@H]2c3cc(C(=O)N(C)C)n(Cc4ccc(C)c(F)c4F)c3C[C@H]2CN1C(=O)c1ccccc1`, the z-score in [1] is 0.674; in assay [2], -0.609; in assay [3] it was 1.03; in assay [4] it was -0.144; in assay [5] it was 0.299; in [6], 3.29. The z-score in [7] was 0.157 (inactive); in assay [8] it was 0.299; in assay [9], -0.605; in [10] it was 0.0638 (inactive).

Consider `CCCC=C(CCC)[C@@H](NS(=O)(=O)c1cccc2cccnc12)c1ccc(C(=O)OC)cc1`, for which the z-score in assay [1] was -1.76; in assay [2] it was -0.0806; in assay [3], -1.38; in assay [4] it was 0.131; in [5], -0.0956; in [6], -1.52. The z-score in assay [7] was -0.553 (inactive); in assay [8], 0.907; in [9] it was -1.13; in assay [10], 0.174 (inactive).

Turning to `COCCCNC(=O)[C@@]1(Cc2ccccc2N=[N+]=[N-])N=C(c2ccc(OCCCO)cc2)O[C@H]1c1ccccc1CN=[N+]=[N-]`, the z-score in assay [1] is -0.603; in assay [2], 1.66; in assay [3] it was -0.456; in [4], -1.72; in assay [5], -3.93; in assay [6], 3.03. Also, the z-score was 0.557 (inactive) in assay [7], -1.21 in assay [8], -0.593 in assay [9] and -1.92 (inactive) in assay [10].

Take `C=CCOC(=O)[C@H]1[C@@H]2C(=O)O[C@@H](c3ccccc3)[C@@H](c3ccccc3)N2[C@@H](c2ccc(OCCOC(=O)[C@H]3C[C@H]4C(=O)N[C@@H](CCCCN(C)C)C(=O)N4[C@H]3c3ccc(O)cc3)cc2)[C@]12C(=O)Nc1ccccc12`: the z-score is -0.514 in assay [1]; 1.04 in assay [2]; -0.434 in assay [3]; -1.54 in [4]; -0.0817 in assay [5]; -1.63 in assay [6]. For the same molecule, the z-score in assay [7] was 0.665 (inactive); in [8], -0.838; in assay [9], -0.391; in [10], 0.232 (inactive).

In the case of `CC(=O)NCCCC[C@@H]1NC(=O)[C@@H]2C[C@H](C(=O)NCCCC[N+](C)(C)C)[C@H](c3cccc(OCCO)c3)N2C1=O`, the z-score is -1.05 in assay [1]; -1.28 in assay [2]; -0.776 in assay [3]; -0.265 in assay [4]; -1.95 in assay [5]; -0.851 in assay [6]. In addition, the z-score is -0.0939 (inactive) in assay [7], 0.287 in assay [8], 0.235 in assay [9] and -0.485 (inactive) in assay [10].

As to `C[N+](C)(C)CCCC[C@@H]1NC(=O)[C@H]2C[C@@H](C(=O)NCCCCCCN)[C@@H](c3cccc(OCCO)c3)N2C1=O`, the z-score is -0.535 in assay [1]; 0.875 in assay [2]; -0.997 in [3]; 0.179 in [4]; 1.07 in assay [5]; -1.01 in [6]. The z-score in [7] is -0.547 (inactive); in assay [8], -0.0252; in assay [9], -0.154; in assay [10] it was -0.871 (inactive).

`CN(C)CCCCNC(=O)[C@H]1C[C@H]2C(=O)N[C@@H](CCCC[N+](C)(C)C)C(=O)N2[C@H]1c1cccc(OCCO)c1`: the z-score in [1] is -0.532; in assay [2], 0.067; in assay [3], -0.491; in assay [4], -0.845; in [5], 0.54; in assay [6], -1.18. For the same molecule, the z-score in [7] is -0.333 (inactive); in [8] it was -0.674; in [9], -0.448; in assay [10], 0.0625 (inactive).

On to `COCCOC(=O)N1C(=O)[C@@]2(c3cc(C#Cc4ccc(OC)cc4)ccc31)[C@H](C(=O)N1CCc3cc(OC)c(OC)cc3C1)[C@H]1C(=O)O[C@H](c3ccccc3)[C@H](c3ccccc3)N1[C@@H]2c1ccc(O)cc1`, for which the z-score was -0.0326 in assay [1]; 0.376 in [2]; 0.97 in [3]; 0.175 in assay [4]; -0.393 in assay [5]; -0.177 in assay [6]. The z-score in assay [7] was 0.302 (inactive); in [8] it was -0.185; in [9] it was 0.516; in assay [10], 0.361 (inactive).

With `COc1ccc([Si](C)(C)[C@H]2[C@H](CCn3cc(CCO)nn3)O[C@@]3(C(=O)N(Cc4cccc(N5C(=O)c6cccc7cccc5c67)c4)c4ccccc43)[C@@H]2C)cc1`, the z-score in assay [1] is -1.05; in [2], -0.354; in assay [3], -4.39; in assay [4], -2.83; in assay [5], -4.51; in assay [6] it was 1.6. In addition, the z-score in [7] was 2.9 (inactive); in assay [8], -1.05; in assay [9], -2.03; in assay [10], -3.05 (inactive).

`COc1ccc(C#Cc2ccc3c(c2)[C@]2(C(=O)N3)[C@H](C(=O)O)[C@H]3C(=O)O[C@H](c4ccccc4)[C@H](c4ccccc4)N3[C@@H]2c2ccc(OCCO)cc2)cc1`: the z-score in assay [1] is 0.614; in assay [2] it was 0.971; in assay [3], 1.27; in [4], -2.45; in assay [5], -4.03; in assay [6] it was -4.14. Moreover, the z-score is -4.58 (inactive) in assay [7], -1.23 in [8], -1.27 in [9] and 0.982 (inactive) in [10].

Take `CC(C)NC(=O)[C@@H]1c2ccccc2C(=O)N(Cc2cc(C(F)(F)F)cc(C(F)(F)F)c2)[C@H]1c1ccc(CO)cc1`: the z-score in assay [1] is -0.255; in assay [2] it was 0.884; in assay [3], -0.355; in [4] it was -1.1; in assay [5], -1.42; in assay [6] it was 0.571. For the same molecule, the z-score in [7] was 0.198 (inactive); in assay [8], 0.967; in assay [9], 0.144; in assay [10], 0.634 (inactive).

In the case of `COCC(=C=CC[C@@H](O)c1ccccc1OCCO)C[C@@H](O)c1ccccn1`, the z-score is 0.0929 in [1]; 0.158 in assay [2]; -0.0698 in assay [3]; -0.591 in assay [4]; 0.211 in [5]; -0.95 in assay [6]. The z-score in [7] was -0.99 (inactive); in assay [8], 0.0537; in assay [9], -0.952; in [10] it was -0.709 (inactive).

For `C[C@]12C(=O)N(CCCCCO)[C@@H]3C(=O)N(c4ccc(Cl)cc4)CC=CC31O[C@@H]1/C=C\CCCOC(=O)C12` (stereo not given in full), the z-score in assay [1] was -0.237; in assay [2], 0.282; in assay [3], 0.209; in assay [4], 0.355; in [5] it was -0.376; in [6], -0.259. The z-score in assay [7] was -0.175 (inactive); in assay [8], 0.109; in assay [9], -0.0571; in [10] it was -0.663 (inactive).
